Cruzain inh noDet = blocks cruzain activity in detergent-free assay. P25779. purified cruzain, Z-FR-AMC fluorescence, no detergent. Potency, µM, inactives show max response, negative = inhibition, actives largely listed as inhibitors. 200,000 compounds, 2.3% hits;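 further: plate controls were enzyme without inhibitor for no effect and buffer without enzyme for full effect; nearly all actives have a fitted effect of over 40% in size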
Target sequence (P25779 123-467 limits assumed): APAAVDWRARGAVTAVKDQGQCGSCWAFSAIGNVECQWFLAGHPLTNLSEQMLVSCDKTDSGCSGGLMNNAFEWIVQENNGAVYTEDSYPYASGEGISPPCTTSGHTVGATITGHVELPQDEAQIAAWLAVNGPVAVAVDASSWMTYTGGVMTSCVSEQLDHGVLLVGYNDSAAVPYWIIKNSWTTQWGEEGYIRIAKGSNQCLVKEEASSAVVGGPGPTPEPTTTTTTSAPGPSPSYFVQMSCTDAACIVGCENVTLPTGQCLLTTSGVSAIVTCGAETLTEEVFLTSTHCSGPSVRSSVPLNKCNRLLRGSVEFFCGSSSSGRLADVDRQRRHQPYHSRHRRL
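Purified cruzain at 1.5 nM, pre-incubated 15 min with compound at room temperature in 100 mM sodium acetate pH 5.5, 5 mM DTT, 0.00005% Triton X-100. Reaction started with 2 uM Z-FR-AMC; AMC fluorescence increase over 60 s gives rate.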
Cruzain inh Det = inhibitors of Trypanosoma cruzi cruzain with detergent; 200,000 compounds, 0.43% hits; Potency, µM, for the others: max response, negative = inhibition, usual class: inhibitors; P25779; purified cruzain, Z-FR-AMC fluorescence, 0.01% Triton; AID 1478;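 further: plate controls were neutral wells for no effect and buffer without enzyme for full effect; nearly all actives have a fitted effect of over 40% in size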
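Cysteine protease activity tested under reducing, mildly acidic conditions (100 mM sodium acetate pH 5.5, 5 mM DTT) plus 0.01% Triton X-100. Cruzain 1.5 nM; substrate Z-FR-AMC 2 uM; 15 min compound preincubation at room temperature.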
Papain inh = papain (Carica papaya) inhibition counter-screen; shares compounds with Cruzain inh Det; purified papain, Z-FR-AMC fluorescence cleavage; Potency, µM, for the others: max response, negative = inhibition, hits mostly inhibitors; 410 compounds, 41% hits; AID 2161;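 further: 0% = no-compound wells and -100% = no-enzyme wells; nearly all actives have a fitted effect of over 35% in size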
Numbers without * were called inactive; ? = inconclusive; nt = no result shown. Sampled rows, rich in hits. Any-hit rate of the full collection: about 2.6%. The call rests on the fitted dose curve; in most records, active means well fitted curve in the direction sought with a large enough effect; inconclusive means small, poorly fitted or top-dose-only effect, or another doubt; inactive means no such curve, though single readings can be large; an effect the other way counts as inactive or inconclusive. Potency means the concentration at half of the fitted maximal effect.

SMILES	Cruzain inh noDet	Cruzain inh Det	Papain inh
CN(C)c1ccc(-c2nn3c(-c4ccc(Cl)cc4Cl)nnc3s2)cc1	?	2%	nt
CN(C)c1nc(C#N)nc(N(C)C)n1	nt	nt	11µM*
Clc1ccccc1-c1nn2c(-c3cc(-c4ccccc4)n[nH]3)nnc2s1	nt	nt	-8%
CCN1CCSc2ccc(C(=O)NCc3ccc(F)cc3)cc21	-9%	-1%	nt
COc1ccc(/C=N/NC(=O)COc2ccccc2-c2ccccc2)cc1	7%	-6%	nt
CC(C)c1ccc(NC(=O)C2CCCN(S(=O)(=O)c3ccc4[nH]c(=O)oc4c3)C2)cc1 (stereo unspecified)	-7%	-3%	nt
CCCCNc1nc(C#N)nc(Nc2ccccc2)n1	nt	nt	1µM*
CCCN(CCC)c1nc(C#N)nc(N(CCC)CCC)n1	nt	nt	2.5µM*
CC1CCCN(CCOc2ccc(Br)cc2)C1 (stereo unspecified)	5%	3%	nt
CC1Cc2nc(SCC(N)=O)n(C)c(=O)c2S1 (stereo unspecified)	5%	-4%	nt
COc1cc(C2CC(=O)c3cnc(N4CCN(CCO)CC4)nc3C2)cc(OC)c1OC (stereo unspecified)	-9%	-3%	nt
COC(=O)CCC(C)C1CCC2C3CC[C@H]4CC(O)CC[C@@]4(C)C3CC(O)[C@]12C (stereo partly specified)	?	-9%	-6%
O=C(Nc1ccc(N2CCCC2)cc1)c1ccc(Br)o1	7.9µM*	?	26%
CC(=O)OCC(=O)[C@@]12OC3(CCCC3)O[C@@H]1C[C@H]1[C@@H]3CCC4=CC(=O)C=C[C@]4(C)[C@@]3(F)[C@@H](O)C[C@@]12C	?	1%	nt
O=C(NCCO)c1ccc(Cl)c(Cl)c1	-3%	3%	nt
CC(C)(C)NC(=O)COC(=O)CNC(=O)C1CCCCC1	nt	nt	-23%
Cc1ccc(OCCn2c(CCNC(=O)C(C)C)nc3ccccc32)cc1	-9%	-6%	nt
Cc1cc(C)nc(Nc2ccc(N3CCOCC3)cc2)n1	?	0%	nt
CC(C)(C)OC(=O)N[C@@H](Cc1ccccc1)c1nnc(SCC(=O)O)o1	-13%	25µM*	-21%
CCS(=O)(=O)c1cccc(C(=O)N2CCN(c3nc4c(C)ccc(Cl)c4s3)CC2)c1	?	7.9µM*	-6%
Fc1ccccc1-c1nnc2c3ccccc3nc(N3CCOCC3)n12	-1%	6%	nt
O=C(c1ccco1)N1CCN(Cc2nc3ccc([N+](=O)[O-])cc3c(=O)n2-c2ccccc2F)CC1	?	-5%	nt
CSc1cccc(-c2nnc(NC(=O)c3ccc4c(c3)OCCO4)o2)c1	-2%	3%	nt
N#Cc1nc(-c2cccs2)oc1N1CCOCC1	?	25µM*	16µM*
CCC(C)[C@@H](NC(=O)OC(C)(C)C)c1nnc(S(=O)(=O)Cc2cccc(C)c2)o1 (stereo partly specified)	7.9µM*	3.2µM*	13µM*
SMILES	Cruzain inh noDet	Cruzain inh Det	Papain inh
COc1ccccc1OCCn1c(CCNC(=O)C2CCCCC2)nc2ccccc21	nt	nt	2%
CC(C)CNS(=O)(=O)c1ccc(N2CCCCS2(=O)=O)cc1	5%	0%	nt
O=C(Nc1nc(-c2ccccc2)c(-c2ccccc2)s1)c1ccc(S(=O)(=O)N2CCCC2)cc1	?	6%	nt
CCCCc1c(C)c(C#N)c2nc3ccccc3n2c1Cl	2%	-4%	nt
COc1ccccc1-n1c(SCC(=O)Nc2ccc(C)cc2)nc(O)cc1=O	5%	-3%	nt
CC(=O)N=c1c(C#N)cc2c(=O)n3ccccc3nc2n1Cc1ccccc1	5%	-4%	nt
CC(=O)c1c(C)n(CC(=O)NCc2ccc3c(c2)OCO3)c2ccccc12	16%	-1%	nt
Cc1ccc(NC(=O)c2ccc(-n3nncc3-c3ccccc3)cc2)cc1	nt	nt	4%
O=C(CNC(=O)c1ccco1)OCC(=O)c1ccc2c(c1)CCCC2	0%	-10%	nt
COC(=O)/C=C1\S/C(=N/N=C/c2ccccc2)NC1=O	1%	-2%	nt
Cc1cc(-c2nnc3sc(-c4ccc(Cl)cc4Cl)nn23)n[nH]1	-11%	8%	nt
COC(=O)c1c(NC(=O)Cc2ccccc2)sc(C)c1C	-9%	-8%	nt
CCOc1cc(C(=O)N2CCc3c([nH]c4ccccc34)C2c2ccccc2)cc(OCC)c1OCC (stereo unspecified)	?	-4%	nt
CC(C)CCNC(=O)c1ccc2c(c1)N(Cc1cccc(Cl)c1)C(=O)c1ccccc1S2	?	1%	nt
CC(C)CNc1nc(C#N)nc(Nc2ccccc2)n1	nt	nt	1.3µM*
O=C(CN1CCN(c2ncccn2)CC1)N1CCc2ccccc21	0%	-4%	nt

Screens deposited in PubChem by National Center for Advancing Translational Sciences (NCATS).
